# Test results reported in ChEMBL document CHEMBL4513216, “Probing the Open Global Health Chemical Diversity Library for Multistage-Active Starting Points for Next-Generation Antimalarials” (ACS Infect Dis, 2020).
# Among all 69,000 compounds or so, about 8,600 (12%) showed an effect of 50% or more. The entries come from a sample that favours strong results as a whole.
# Test system: Plasmodium berghei
# Assay: Screen against P. berghei liver stage (PbLuc), transformed with Luciferase, at 10uM
# Assay type: functional, HepG2
# Settings: tested at 10 uM
row,Compound,INHIBITION [%]
1,Cc1cc(=O)[nH]c(-n2nc(C)c(CCC(=O)NCc3cccs3)c2C)n1,72.2
2,Cn1ccnc1C(O)c1ccccc1N1CCN(Cc2ccsc2)CC1 (stereo unspecified),53.75
3,Cn1ccc(C(=O)N2C[C@@H]3OCCN(c4ncccn4)[C@@H]3C2)n1,18.4
4,CSCCC(=O)N1CCC(CCC(=O)NCC2CCCO2)CC1 (stereo unspecified),8.51
5,Cn1cccc1C(=O)N[C@@H]1CN(CC2CC2)[C@@H]2COC[C@@H]21,0.547
6,O=C(CC1CC1)N1CCC2(CCCN(c3ncccn3)C2)CC1,52
7,COc1ccc(CCNC(=O)c2ccc(=O)n(C)c2)c(Cl)c1,1.74
8,CC(CO)NC(=O)Nc1ccc(S(C)(=O)=O)nc1 (stereo unspecified),-38.695
9,COCCN1CCC(NCc2ccc(F)cc2F)C1 (stereo unspecified),25.4
10,Cn1nc(CNC(=O)C2CC2)cc1C1CC1,-62.4
11,CCn1cc(-c2nccnc2C2CCCN(C(C)=O)C2)cn1 (stereo unspecified),-14.2
12,CN(C)C(=O)c1cc2ncc(C(=O)NC3CC3)cc2n1C,2.59
13,COc1cc(F)ccc1N(C)Cc1ccncc1,-24.9
14,OCC1CCN(c2ccc(NCc3ccsc3)nc2)CC1,54.4
15,COc1ccccc1C1(CNc2snc(Cl)c2C#N)CCOCC1,53.4
16,CN1C(Cn2cccn2)C[C@@H]2CN(Cc3nccs3)CC[C@@H]21 (stereo partly specified),20.4
17,CC(=O)N(C)C1CCCc2nc(C)sc21 (stereo unspecified),3.03
18,COc1cc(N2C[C@H](OCc3cccnc3)[C@H]3OCCC[C@H]32)ncn1,10.6
19,COc1ccc(N2CCC(NS(=O)(=O)N(C)C(C)C)CC2)cc1,34.1

row,Compound,INHIBITION [%]
1,CN(C)C[C@@H]1OC[C@H]2CN(Cc3ccoc3)CC[C@H]21,-87.7
2,Cc1cc(CN2CCC3(CC2)COC(COCC2CC2)C3)no1 (stereo unspecified),22.2
3,Nc1c(N2CCCC2)ncnc1N1CCOCC1,7.53
4,O=C(N1CCCC1)N1CCC2(CCN(Cc3ccccn3)C2=O)C1 (stereo unspecified),15.6
5,CC(NC(=O)CCS(=O)(=O)C1CCCC1)c1nc(-c2ccccc2)c[nH]1 (stereo unspecified),4.81
6,CCOCCN(CCOCC)c1nc(C)nc2sccc12,69.7
7,CC(=O)N1CCc2nc(-c3ccc(F)cc3)nc(NC(C)C)c2CC1,64.7
8,CCOCc1cc(CN2CCn3c(CO)nnc3C2)ccc1OC,-38.2
9,O=C1COc2cc(C(=O)N3CCCC(n4cccn4)C3)ccc2N1 (stereo unspecified),-24.2
10,CCCn1[nH]c(CNc2cccc(Cl)c2)nc1=O,46.4
11,Cc1cc(CN2C[C@@H]3COC[C@H](C(=O)N4CCCCO4)[C@@H]3C2)no1,21.8
12,Cc1ncc(CNCCO)c2cc(C(=O)c3ccc(Br)cc3)oc12,59.2
13,CCN1CCCC12CCN(C(=O)c1nccn1C)CC2,-26.5
14,O=S1(=O)C[C@@H]2[C@H](C1)N(Cc1cc(Cl)cc(Cl)c1)CCN2CCO,30.7
15,Cn1cnc2c1CCN(Cc1cccc(C(=O)N3CCCCC3)c1)C2,-40.01
16,CC(C)Oc1cccc(CNC(=O)N2CCC(N3CC=CC3)C2)c1 (stereo unspecified),16.1
17,CC(C)N1c2sc(-c3ccsc3)nc2CC1C(=O)NC1CC1 (stereo unspecified),26.5
18,CN(C)CCNc1ncccc1CNC(=O)Nc1cc(F)cc(F)c1,55.6
19,Cc1nc2cc(C(=O)N3C[C@@H](C(=O)O)[C@H](C4CC4)C3)ccc2[nH]1,29.8

row,Compound,INHIBITION [%]
1,CCn1nc(C)c(C(=O)N2CCC(Nc3ccc(C)nn3)CC2)c1C,17.5
2,Cc1cc(C)n(Cc2ccc(-c3noc(C(=O)NC[C@@H](C)O)n3)cc2)n1,-4.28
3,Cc1cc(C[C@@H]2CCC[C@H]2NCc2ccccc2F)on1,75.3
4,CN1CCN(c2nc(O)c3c(-c4ccccn4)ccnc3n2)CC1,-33.2
5,CCc1nnc(CN(CC)C(=O)C2CC(=O)N(C3CCCC3)C2)o1 (stereo unspecified),43.2
6,NC(=O)C1CCCN(c2ccc(CNC(=O)c3cc[nH]n3)cc2)C1 (stereo unspecified),-25.8
7,CCSc1nc2ccccc2c(=O)n1OCC(=O)OC,60.8
8,COc1ccc2c(ccn2CC(=O)Nc2n[nH]c(C(C)C)n2)c1,35.7
9,CCNC(=O)NC(=O)C(C)N(C)CCOc1ccccc1C (stereo unspecified),73.3
10,CN(C)c1cc(C(=O)NC2(c3cccc(F)c3)CCOCC2)ccn1,27.5
11,CCN(CC)C(=O)C1CCC(=O)N(CCc2cccc(F)c2)C1 (stereo unspecified),12.3
12,Cc1cc(C)c(CNCC(O)c2ccc(F)c(F)c2)c(C)c1 (stereo unspecified),-20.3
13,Cc1cc(C(N)=O)ccc1NC(=O)c1nc(N2CCCCC2)ncc1Cl,49.3
14,CCn1c(C)nnc1SCCNC(=O)c1sc(C(C)C)nc1C,-12.1
15,CN(Cc1cnn(C)c1)C(=O)CN1CCCC(Cn2cncn2)C1 (stereo unspecified),7.67
16,Cc1nn(C)c(N2CCOCC2)c1CNCc1cccnc1,32.2
17,COCC(=O)Nc1cc(Br)cnc1OCC(F)(F)F,26
18,Cc1ccc(Oc2cc(CN)ccn2)cc1C,45.7
